This is an account of results in PubChem BioAssay AID2284375 (EPA ToxCast).

Inconclusive results are not listed. Calls of active or inactive are those of the source. The calls were made as follows: active = hit-call score of the fitted dose curve at least 0.9, where 1 is the maximum; inconclusive = response in the unintended direction; inactive = score below 0.9.

Chain of Estrogen receptor (Homo sapiens) (P03372 whole entry, looked up): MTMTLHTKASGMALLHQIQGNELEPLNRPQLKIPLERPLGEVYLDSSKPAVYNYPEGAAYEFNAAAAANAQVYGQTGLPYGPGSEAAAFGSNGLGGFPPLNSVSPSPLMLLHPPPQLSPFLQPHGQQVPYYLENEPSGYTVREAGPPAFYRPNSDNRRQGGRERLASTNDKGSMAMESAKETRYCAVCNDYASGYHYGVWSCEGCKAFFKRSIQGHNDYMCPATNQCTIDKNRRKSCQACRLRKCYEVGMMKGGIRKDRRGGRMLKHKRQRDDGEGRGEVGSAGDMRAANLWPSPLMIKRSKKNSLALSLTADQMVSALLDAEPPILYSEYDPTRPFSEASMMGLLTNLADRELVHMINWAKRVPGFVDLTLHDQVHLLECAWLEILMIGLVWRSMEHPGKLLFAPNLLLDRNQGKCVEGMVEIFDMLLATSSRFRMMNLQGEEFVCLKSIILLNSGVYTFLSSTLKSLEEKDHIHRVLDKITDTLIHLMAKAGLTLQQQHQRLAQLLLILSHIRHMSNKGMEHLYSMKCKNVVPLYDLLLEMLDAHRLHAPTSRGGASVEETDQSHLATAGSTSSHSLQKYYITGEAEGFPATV

The target in the assay is Estrogen receptor (Homo sapiens) (UniProt P03372). Kind of assay: ERF_US_NR_hESR1: Eurofins (ERF) Nuclear Receptor (NR) Cell Based Protein-Protein Interaction LeadHunter Assay for human Estrogen Receptor alpha (ERa) Agonism. The method, then:
ERF_US_NR_hESR1 is a cell-based, single-readout assay that uses extracted gene-proteins in a cell-line assay. Measurements were taken 5 hours after chemical dosing in a 384-well plate. See ERalpha Human Estrogen NHR Cell Based Agonist Protein-Protein Interaction Assay, DiscoverX.ERF_US_NR_hESR1 is an assay component calculated from the ERF_US_NR_hESR1 assay. It is designed to […].Data from the assay component ERF_US_NR_hESR1 was analyzed at the assay endpoint, ERF_US_NR_hESR1, in the positive analysis fitting direction relative to DMSO as the negative control and baseline of activity. Using a type of binding reporter, gain-of-signal activity can be used to understand changes in binding as they relate to gene ESR1. To generalize the intended target to other relatable targets, this assay endpoint is annotated to the nuclear receptor intended target family, where the subfamily is steroid.
Cells were seeded in a total volume of 20 uL into white walled, 384-well microplates and incubated at 37C overnight prior to testing. Briefly, intermediate dilution of sample stocks was performed to generate 5X sample in assay buffer. 5 uL of 5X sample was added to cells and incubated at37C for 300 minutes. Final assay vehicle concentration was 1%. The results are expressed as a percent efficacy of the control ligand.
For the compound `NS(=O)(=O)C(F)(F)C(F)(F)C(F)(F)C(F)(F)C(F)(F)C(F)(F)C(F)(F)C(F)(F)F`, the compound was called inactive.

In the case of `OCC(F)(F)OC(F)(F)C(F)(F)OC(F)(F)C(F)(F)OC(F)(F)F`, the concentration at half-maximal activity (AC50) was 19.5 µM (active).

On to `OCC(F)(F)OC(F)(F)C(F)(F)OC(F)(F)C(F)(F)OC(F)(F)CO`, for which the result was inactive.

As usually defined, the AC50 is the concentration giving half of the maximal activity seen.
